“And” between values parts separate entries of the source, which are not always exact repeats. Identical values can stand only once. This is part of a sample that, as a whole, favours compounds with a hit. Of some 83,000 tested, about 20% had one in any assay.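 Percent growth is the endpoint: 0 to 100 indicates growth inhibition (40 means 60% inhibition), 0 means no net growth, and negative values indicate cell death.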 The source made the active and inactive calls. Rule for the calls: active = growth percent below 10; inactive = the rest.
The compounds below were run on HL-60(TB) leukemia (assay: NCI-60 one-dose screen, 48 h (100 = growth as untreated, 0 = no growth, -100 = all killed)). Details: 10 µM unless noted.

Question: How did the growth turn out when `COc1ccc(/C=C2\C(=O)N=C3N2NC(c2cc(Br)ccc2O)C=C(C)N3c2ccccc2)cc1` (stereo not given) was run?
Answer: 99% (inactive)

Question: For `COC(=O)c1cc(-c2ccc(C)cc2)n(C(=O)CSc2nc3sc(C(N)=O)c(C)c3c(=O)n2Cc2ccccc2)n1`, which growth is on record?
Answer: 106% (inactive)

Question: Which growth does the source give for `CC(=O)C1CCC2C3CC=C4CC(SC(=N)N)CCC4(C)C3CCC12C` (stereo not given) here?
Answer: -17.6% (active)

Question: How did the growth turn out when `CC(=O)Nc1ccc2c(c1)Cc1cc(F)ccc1-2` was run?
Answer: 66.8% (inactive)

Question: For `CN1CCN(c2ccc(C(=O)Nc3cccc(C#Cc4cccc5[nH]nc(N)c45)c3)cc2C(F)(F)F)CC1`, which growth is on record?
Answer: -36.1% (active)

Question: For `O=C(Nc1ccccc1Cl)Oc1ccc(-c2ccccc2)cc1`, which growth is on record?
Answer: 97.4% (inactive)

Question: With `C=C1CCC2C(C)(CO)C(O)CCC2(C)C1CC(NCc1ccccc1)C1=CCOC1=O` (stereo not given) as the compound, how does the growth read?
Answer: 111% (inactive)

Question: With `O=C(O)c1ccc[n+](CC(=O)N2CCN(c3cc4c(cc3F)c(=O)c(C(=O)O)cn4C3CC3)CC2)c1` as the compound, how does the growth read?
Answer: 97.6% (inactive)

Question: With `O=C(Nc1nc2ccc(C(=O)N3CCN(c4ccc(Cl)c(Cl)c4)CC3)cc2s1)c1ccc(NCCc2ccccc2)c([N+](=O)[O-])c1` as the compound, how does the growth read?
Answer: 101% (inactive)

Question: For `Cc1nn(-c2ccccc2)c2nc(C)n(-c3ccc(Br)cc3)c(=O)c12`, which growth is on record?
Answer: -5.26% (active)

Question: How did the growth turn out when `O=C(O)c1[nH]c(=O)[nH]c(=O)c1[N+](=O)[O-]` was run?
Answer: 127% (inactive)

Question: For `Cc1ccc(C2=Nc3c(ccc4c(C)c(C)c(=O)oc34)OC2)cc1`, which growth is on record?
Answer: 98.3% (inactive)

Question: Which growth does the source give for `C[C@H](CCC(=O)O)[C@H]1CC[C@H]2[C@@H]3CC[C@@H]4/C(=C\c5ccco5)C(=O)/C(=C\c5ccco5)C[C@]4(C)[C@H]3CC[C@]12C` here?
Answer: 29.9% (inactive)

Question: How did the growth turn out when `Cn1c(=O)c2nc(/C=C/c3ccccc3)c(=O)[nH]c2n(C)c1=S` was run?
Answer: 98.2% (inactive)

Question: `CS(=O)(=O)C1=CN(CCO)C(=O)N2CCCN=C12` was tested. Which growth did it give?
Answer: 109% (inactive)

Question: `CC(C)Cc1ccc(C(C)C(=O)NCc2ccc(Cn3c(=O)sn(CCCCl)c3=O)cc2)cc1` (stereo not given) was tested. Which growth did it give?
Answer: 102% (inactive) and -23.6% (active)

Question: `CN(c1ccccc1)c1ccc2c(c1)OCCC21CC1Nc1cnccc1C(=O)O` (stereo not given) was tested. Which growth did it give?
Answer: 65.3% (inactive)

Question: For `Cc1ccc(NS(=O)(=O)c2ccc(C)cc2)cc1`, which growth is on record?
Answer: 87.5% (inactive) and 114% (inactive)

Question: Which growth does the source give for `COc1ccc(C2=Nc3c/c(=C\c4c(O)[nH]c5ccc(Cl)cc45)ccc3=N2)cc1` here?
Answer: 6.79% (active)

Question: How did the growth turn out when `CC(C)=NNc1ccccn1` was run?
Answer: 34.6% (inactive)

Question: How did the growth turn out when `C=C1c2c(C)nn(-c3ccc(OC)cc3)c2N(C)C23C[C@@H]1C1(C)c4c(C)nn(-c5ccc(OC)cc5)c4N(C)C(C)(C[C@H]12)C3` (stereo not given in full) was run?
Answer: -2.21% (active)

Question: With `COc1cc2nc(N3CCC[C@@H](NC(=O)C4COc5ccccc5O4)C3)nc(N)c2cc1OC` (stereo not given in full) as the compound, how does the growth read?
Answer: 105% (inactive) and 102% (inactive)

Question: With `COc1c(B(O)O)cccc1-c1nc2ccc3[nH]ncc3c2c2c1CCC2` as the compound, how does the growth read?
Answer: 61.6% (inactive)

Question: How did the growth turn out when `Cc1ccc(OC(=O)c2ccc(Cl)cc2)cc1` was run?
Answer: 124% (inactive)

Question: `N=C(N)c1ccc(-c2ccc(-c3ccccc3)o2)nc1` was tested. Which growth did it give?
Answer: 54.1% (inactive)

Question: Which growth does the source give for `Cc1ccc2cccc(Oc3ccc(Nc4ncnc5onc(-c6ccccc6)c45)cc3)c2n1` here?
Answer: 94.9% (inactive)

Question: Which growth does the source give for `COc1cc(-c2cc(-c3ccc(N(C)C)cc3)nc(N3CCC(O)CC3)c2C#N)cc(OC)c1OC` here?
Answer: -23.6% (active)

Question: For `N#Cc1c(N)nc2c(C#N)c(NC(=O)c3ccccc3)nn2c1-c1ccccc1`, which growth is on record?
Answer: 93% (inactive)

Question: With `Fc1cnccc1C1CC(c2ccc(N3CCNCC3)cc2)=NN1` (stereo not given) as the compound, how does the growth read?
Answer: 77.3% (inactive)

Question: How did the growth turn out when `COc1ccc(/C=C/C(=O)c2ccc(Nc3ccnc4cc(Cl)ccc34)cc2)cc1` was run?
Answer: 17.5% (inactive)

Question: For `CC[Si](CC)(CC)OC1[C@@H](O[Si](CC)(CC)CC)[C@@H](CNC(=O)NC)O[C@H]1n1cnc2c(NC(=O)Nc3ccccc3)ncnc21` (stereo not given in full), which growth is on record?
Answer: -39.6% (active)

Question: With `CC[C@]12C=CCN3CC[C@@]4(c5cc(NC(=O)CCC(=O)OCc6cn(Cc7ccc(F)cc7)nn6)c(OC)cc5N(C)[C@H]4[C@@](O)(C(=O)OC)[C@@H]1OC(C)=O)[C@@H]32` as the compound, how does the growth read?
Answer: 96.8% (inactive)

Question: Which growth does the source give for `O=C(NNc1ccccc1)OCc1ccccc1` here?
Answer: 5.98% (active)

Question: `CCOC(=O)c1nn(C2CCCCO2)c2ccc(NC(=O)CN3CCOCC3)cc12` (stereo not given) was tested. Which growth did it give?
Answer: 97% (inactive)

Question: `Cn1cc(-c2csc(-c3cn(CCCN4CCCCC4)c4ccc(Br)cc34)n2)c2cccnc21` was tested. Which growth did it give?
Answer: 0.828% (active)

Question: `Cc1ccc(-n2c(=S)[nH]c3sc4c(c3c2=O)CCC(=O)C4)cc1` was tested. Which growth did it give?
Answer: 4.93% (active)

Question: For `CCC(O)c1ccc(Br)cc1NC(=O)c1cccc(Cl)c1` (stereo not given), which growth is on record?
Answer: -6.38% (active)

Question: For `CCCCCCCCCCCCCCCCNC(=O)Nc1ccc(C)c(NC(=O)NCCCCCCCCCCCCCCCC)c1`, which growth is on record?
Answer: 98.8% (inactive)

Question: With `CC/C=C\C[C@H](O)C/C=C1/C(=O)C(Cl)=C[C@@H]1C/C=C\CCCC(=O)O` as the compound, how does the growth read?
Answer: 19.4% (inactive)

Question: With `CNC(=O)c1cccc(-c2ccc3c(N4CCOC[C@@H]4C)nc(N4CCOC[C@@H]4C)nc3n2)c1` as the compound, how does the growth read?
Answer: 28.2% (inactive) and 7.66% (active)

Source: PubChem BioAssay (NCI)
